Data as given in PubChem BioAssay AID1159580 (chemical genetic matrix, 2015).
Out of some 5,500 compounds screened, about 2,000 (36%) were called active. Inconclusive results (about 18%) are left out. Rule as the data show it: active = normalized growth mostly below about 0.91 (no sharp cut-off); inconclusive = no clear call, values can overlap the other calls; inactive = mostly above about 0.92. This is one part of the list.

Assay: chemical genetic growth profiling, strain panel (AID 1159580);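 also: tested at 20 µM; growth read once vehicle control cultures reached saturation at 30 °C; 1 = growth at the plate median or of vehicle wells; lower values mean less growth of the strain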
Conditions: S. cerevisiae deletion strains, growth OD

Measured: normalized growth

Clc1cccc(Cl)c1C1CC(c2ccccc2)=Nc2ccccc2S1 (stereo unspecified)
inactive: locus YAR019C, strain CDC15, active compounds read low 0.986 | locus YBL105C, strain PKC1, active compounds read low 0.986 | locus YBR135W, strain CKS1, active compounds read low 0.993 | locus YBR136W, strain MEC1, active compounds read low 0.962 | locus YBR160W, strain CDC28, active compounds read low 0.988 | locus YDL017W, strain CDC7, active compounds read low 0.98 | locus YDL028C, strain MPS1, active compounds read low 0.99 | locus YDL101C, strain DUN1, active compounds read low 0.984 | locus YDL108W, strain KIN28, active compounds read low 0.989 | locus YDL132W, strain cdc53, active compounds read low 0.994 | locus YDL214C, strain PRR2, active compounds read low 0.978 | locus YDR052C, strain DBF4, active compounds read low 0.982 | locus YDR054C, strain cdc34, active compounds read low 0.978 | locus YDR226W, strain ADK1, active compounds read low 0.982 | locus YDR477W, strain SNF1, active compounds read low 0.979 | locus YER123W, strain YCK3, active compounds read low 0.981 | locus YER133W, strain GLC7, active compounds read low 0.981 | locus YFL009W, strain cdc4, active compounds read low 0.989 | locus YFL029C, strain CAK1, active compounds read low 0.98 | locus YFR003C, strain YPI1, active compounds read low 0.989 | locus YFR019W, strain FAB1, active compounds read low 0.986 | locus YFR028C, strain CDC14, active compounds read low 0.985 | locus YGR040W, strain KSS1, active compounds read low 0.967 | locus YGR052W, strain FMP48, active compounds read low 1.07 | locus YGR092W, strain DBF2, active compounds read low 0.989 | locus YHR030C, strain SLT2, active compounds read low 0.987 | locus YHR079C, strain IRE1, active compounds read low 0.992 | locus YHR082C, strain KSP1, active compounds read low 1.02 | locus YHR205W, strain SCH9, active compounds read low 0.936 | locus YIL147C, strain SLN1, active compounds read low 0.981 | locus YJL095W, strain BCK1, active compounds read low 1 | locus YJL128C, strain PBS2, active compounds read low 0.958 | locus YJL157C, strain FAR1, active compounds read low 0.988 | locus YJR016C, strain ILV3, active compounds read low 0.992 | locus YJR066W, strain TOR1 (second series), active compounds read low 0.95 | locus YJR066W, strain TOR1, active compounds read low 0.991 | locus YKL048C, strain ELM1, active compounds read low 0.982 | locus YKL067W, strain YNK1, active compounds read low 0.974 | locus YKL101W, strain HSL1, active compounds read low 0.966 | locus YKL193C, strain SDS22, active compounds read low 0.991 | locus YKL203C, strain TOR2, active compounds read low 1.02 | locus YLR113W, strain HOG1, active compounds read low 0.93 | locus YLR133W, strain CKI1, active compounds read low 0.977 | locus YLR403W, strain SFP1, active compounds read low 0.973 | locus YML070W, strain DAK1, active compounds read low 0.981 | locus YMR001C, strain CDC5, active compounds read low 0.986 | locus YMR205C, strain PFK2 (second series), active compounds read low 0.979 | locus YMR277W, strain FCP1, active compounds read low 0.991 | locus YNL006W, strain LST8, active compounds read low 0.995 | locus YNL020C, strain ARK1, active compounds read low 0.985 | locus YNL161W, strain CBK1, active compounds read low 0.981 | locus YNL183C, strain NPR1, active compounds read low 0.997 | locus YNL207W, strain RIO2, active compounds read low 0.985 | locus YNL222W, strain SSU72, active compounds read low 0.995 | locus YNL307C, strain MCK1 (second series), active compounds read low 0.999 | locus YOL078W, strain AVO1, active compounds read low 0.99 | locus YOL136C, strain PFK27, active compounds read low 0.973 | locus YOR061W, strain CKA2, active compounds read low 0.978 | locus YOR119C, strain RIO1, active compounds read low 0.997 | locus YOR231W, strain MKK1, active compounds read low 0.988 | locus YOR329C, strain SCD5, active compounds read low 0.978 | locus YPL031C, strain PHO85, active compounds read low 0.982 | locus YPL153C, strain RAD53, active compounds read low 0.982 | locus YPL204W, strain HRR25, active compounds read low 0.99 | locus YPL209C, strain IPL1, active compounds read low 0.988 | locus YPL256C, strain CLN2, active compounds read low 0.947 | locus YPR025C, strain CCL1, active compounds read low 0.987 | locus YPR106W, strain ISR1, active compounds read low 0.981 | locus YPR111W, strain DBF20, active compounds read low 0.983 | strain NNK1, active compounds read low 0.99 | strain TSCII, active compounds read low 0.986
